Shown are actives, neighbours in structure and some others; about 1.3% of the full set was active somewhere.
TrxR1 substrate – is turned over as a substrate by rat TrxR1; O89049; Potency, µM (titrated, usually from 114 µM); hit rate 0.01% among 390,000; purified TrxR1 substrate turnover, NADPH consumption readout; note: nearly all actives have a fitted effect of over 50% in size
Target sequence (O89049 whole entry, looked up): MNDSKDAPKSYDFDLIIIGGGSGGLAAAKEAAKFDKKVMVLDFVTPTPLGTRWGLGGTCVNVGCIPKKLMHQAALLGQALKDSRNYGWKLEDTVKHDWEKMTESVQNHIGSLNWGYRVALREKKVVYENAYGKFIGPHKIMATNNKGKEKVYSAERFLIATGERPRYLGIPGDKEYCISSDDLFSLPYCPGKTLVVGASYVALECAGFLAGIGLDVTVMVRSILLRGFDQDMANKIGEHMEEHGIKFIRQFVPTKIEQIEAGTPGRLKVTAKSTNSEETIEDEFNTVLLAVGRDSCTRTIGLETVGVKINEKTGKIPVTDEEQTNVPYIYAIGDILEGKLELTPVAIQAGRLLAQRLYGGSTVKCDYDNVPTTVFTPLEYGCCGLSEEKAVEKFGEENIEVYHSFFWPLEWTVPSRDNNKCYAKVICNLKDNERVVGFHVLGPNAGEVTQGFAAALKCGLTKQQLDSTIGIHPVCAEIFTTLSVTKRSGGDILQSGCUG
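Rat TrxR1, dispensed at 90 nM, was prereduced with 400 uM NADPH (final) for 5 min at ~22 deg C, then incubated with compound 15 min before 400 uM selenite. A first-read NADPH fluorescence drop versus no-compound background flagged substrates.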
mIDH1 inhibitor – blocks human mutant IDH1 R132H enzyme; O75874; IDH1-R132H enzyme, NADPH consumption, diaphorase/resazurin fluorescence; Potency, µM (titrated, usually from 76.6 µM), most hits filed as inhibitors; hit rate 0.093% among 390,000; AID 602179; note: nearly all actives have a fitted effect of over 65% in size
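IDH1-R132H (0.5 ug/mL dispensed) in pH 7.5 Tris buffer was preincubated 30 min with compound, then given a substrate mix of 0.016 mM NADPH and 2 mM alpha-KG for 80 min at room temperature; remaining NADPH was read by diaphorase/resazurin fluorescence.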
Anesthetic bind – candidate novel general anesthetic via apoferritin binding. Potency, µM (series often up to 77.5 µM), most hits filed as inhibitors. AID 485281. hit rate 0.074% among 350,000. apoferritin/1-aminoanthracene competitive binding, fluorescence; note: nearly all actives have a fitted effect of over 20% in size
Target sequence (P02791 2-175 limits assumed): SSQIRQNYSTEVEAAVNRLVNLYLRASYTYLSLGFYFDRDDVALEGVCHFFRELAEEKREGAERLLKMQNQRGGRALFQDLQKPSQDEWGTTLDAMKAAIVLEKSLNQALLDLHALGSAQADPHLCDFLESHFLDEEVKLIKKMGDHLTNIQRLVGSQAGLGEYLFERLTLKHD
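Probe: 1-aminoanthracene (50% saturated, PBS). Protein: horse-spleen apoferritin, 10 uM. Incubation: 10 min, room temperature. Detection: 380 nm excitation, 535 nm emission. Analysis: normalized response, four-parameter Hill.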
PKM2 act – activators of human pyruvate kinase M2. P14618. purified PKM2, Kinase-Glo ATP luminescence, activation; response scale: 0% is enzyme alone, no compound. hit rate 0.34% among 260,000. AID 1631. Potency, µM (titrated, usually from 57.5 µM), usual class: activators; note: nearly all actives have a fitted effect of over 55% in size
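Purified hPK-M2 (>95% pure) converted ADP (0.1 mM final) to ATP with 0.5 mM PEP in 50 mM imidazole pH7.2, KCl, MgCl2, Tween 20, BSA; 1 h at room temperature. ATP detected by Kinase-Glo luminescence.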
TrxR1 inh-1 – rat TrxR1 inhibition; recombinant rTrxR1, NADPH fluorescence consumption, selenite substrate; Potency, µM (series often up to 114 µM), most hits filed as inhibitors; O89049; AID 588453; hit rate 1% among 390,000; note: nearly all actives have a fitted effect of over 65% in size
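Rat TrxR1 (90 nM in the dispensed reagent) was pre-reduced with 400 uM NADPH for 5 min at room temperature, then incubated with compound for 15 min. After 400 uM selenite was added, NADPH fluorescence (Ex 340/Em 450 nm) was followed for 8 min.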
GALK inh – galactokinase (human) inhibition. Purified GALK, Kinase-Glo residual ATP luminescence. Potency, µM (top dose mostly 57.5 µM), most hits filed as inhibitors. hit rate 0.007% among 270,000
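Luminescence from leftover ATP (Ultra-Glo luciferase/luciferin) served as read-out after a 1 h room-temperature reaction of 5 nM GALK with 35 uM ATP and 100 uM galactose.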
GR inh – inhibits human glutathione reductase in TrxR1 counterassay; purified GR, DTNB reduction absorbance 405 nm kinetic; activity change, negative = inhibition, % at 57.1 µM; 55 tested, under 10 active; AID 652020; shares compounds with TrxR1 inh-1
TrxR1 inh-2 – rat TrxR1 inhibition, primary screen retest | shares compounds with TrxR1 inh-1 | recombinant TrxR1, NADPH fluorescence consumption, selenite substrate | Potency, µM, usual class: inhibitors | hit rate 50% among 55
TrxR1 insulin MOA – TrxR1 inhibition in insulin mechanism assay. shares compounds with TrxR1 inh-1. TrxR1 Trx-coupled insulin reduction, NADPH absorbance 340 nm. Potency, µM. hit rate 20% among 55;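 active = compounds with a measured potency under 100 micromolar; inconclusive = filed, but no rule given; inactive = potency at or above that, or unmeasurable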
TrxR1 inh-3 – blocks rat TrxR1 reduction of DTNB; shares compounds with TrxR1 inh-1; purified TrxR1, DTNB reduction, A412; Potency, µM; hit rate 90% among 55; AID 652256;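 active = a half-inhibiting concentration could be measured and was below 100 µM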
Resorufin autofl – autofluorescence interference, mutant IDH1 hit counter-screen | shares compounds with mIDH1 inhibitor | Resorufin detection reagent fluorescence interference, cell-free | inhibition of signal, % at 51.2 µM | 750 tested, under 10 active | AID 623980
WT IDH1 inh – inhibits human wild-type IDH1, mutant selectivity check. shares compounds with mIDH1 inhibitor. WT IDH1 enzyme, NADPH diaphorase/resazurin fluorescence. Potency, µM (titrated, usually from 115 µM), actives largely listed as inhibitors. hit rate 9% among 750. AID 623995; note: nearly all actives have a fitted effect of over 55% in size
mIDH1 confirm – inhibits human mutant IDH1 enzyme in cherrypick confirmation; shares compounds with mIDH1 inhibitor; IDH1 R132H enzyme, NADPH diaphorase/resazurin fluorescence; Potency, µM (highest dose often 76.6 µM), actives largely listed as inhibitors; hit rate 83% among 750; AID 624002; note: nearly all actives have a fitted effect of over 50% in size
Hits are given with their value; – = inactive; ? = inconclusive; · = not tested or not shown. Unless noted, calls come from the whole dose curve; as a rule, active = well fitted curve in the direction sought with a large enough effect; inconclusive = small, poorly fitted or top-dose-only effect, or another doubt; inactive = no such curve, though single readings can be large; an effect the other way counts as inactive or inconclusive.

SMILES | TrxR1 substrate | mIDH1 inhibitor | Anesthetic bind | PKM2 act | TrxR1 inh-1 | GALK inh | Resorufin autofl | WT IDH1 inh | mIDH1 confirm | others
COc1ccccc1NC(=O)C1=C(C)Nc2nc(SCc3ccccc3Cl)nn2C1c1cccnc1 (configuration not stated) | – | – | – | · | – | · | · | · | ·
COc1cc2cc(-c3ccc(O)cc3O)nc(C)c2cc1OC | – | ? | – | · | – | – | – | – | 28µM
CCc1ccc(C2c3c(-c4cc(C)ccc4O)n[nH]c3C(=O)N2Cc2cccnc2)cc1 (configuration not stated) | – | 28.2µM | – | · | – | · | – | – | 15.8µM
CC(=O)C1=C(c2ccc(Cl)c(Cl)c2)N(C(C)=O)n2cnnc2S1 | – | 45µM | – | · | ? | · | – | – | 20µM
CC(=O)c1cccc([N+](=O)[O-])c1 | – | – | · | · | – | · | · | · | ·
CC[C@]12c3[nH]c4cc(-c5ccco5)ccc4c3CCN1C(=O)[C@@H](CC(=O)NC/C=C(\C)CCC=C(C)C)C[C@@H]2C(=O)N1CCN(C(=O)C2CC2)CC1 | – | 35.5µM | · | · | – | · | – | – | –
CC(=O)Oc1ccc(C(=O)[C@H]2[C@H]3C(=O)N(c4ccc(C)cc4C)C(=O)[C@H]3[C@@H]3C=CC=NN32)cc1 | – | 41.4µM | – | ? | – | – | – | – | 28.2µM
CCOC(=O)C1=C(c2ccccc2)NC(SCC)=C(C#N)C1c1cccnc1 (configuration not stated) | – | ? | – | – | – | – | – | – | 16µM
COc1c(CC=C(C)C)cc(C2CC(=O)c3c(O)cc(O)cc3O2)cc1CC=C(C)C (configuration not stated) | – | 35µM | ? | – | ? | – | – | 40µM | 25µM
Cc1cccc(NS(=O)(=O)c2ccc3c(c2)n(C)c(=O)n3C)c1C | – | – | – | · | – | · | · | · | ·
CC(=O)c1ccc(S(=O)(=O)Nc2cccc(-c3ccc(N4CCOCC4)nn3)c2)cc1 | – | – | · | · | – | · | · | · | ·
CCOC(=O)N1CCN(Cc2nc(N)nc(Nc3ccc(Oc4ccccc4)cc3)n2)CC1 | – | 52µM | – | – | ? | – | – | – | ?
COc1cc(OC)c(NC(=O)CSc2nccn2C)cc1Cl | – | – | – | · | – | · | · | · | ·
CC(=O)Oc1ccc(C(=O)Nc2cccc(C(=O)c3ccc(C)c(C)c3)c2)cc1 | – | ? | – | – | – | – | – | – | 10µM
CCOc1ccc(C2c3c(-c4cc(C)ccc4O)n[nH]c3C(=O)N2Cc2cccnc2)cc1OCC (configuration not stated) | – | ? | – | · | – | · | – | – | 35.5µM
COc1ccc(S(=O)(=O)c2c(Nc3c(C)cccc3C)sc(C(=O)c3ccc4c(c3)OCO4)c2N)cc1 | – | – | – | · | – | · | · | · | ·
O=C1N/C(=C/c2ccc(N3CCOCC3)o2)C(=O)N1c1ccccc1 | – | – | – | ? | 7.1µM | – | · | · | · | GR inh=–;TrxR1 inh-2=2.1;TrxR1 insulin MOA=–;TrxR1 inh-3=2.1µM
Cc1c(C)c2c(OCC(=O)O)cc3c(c2oc1=O)CCC(C)(C)O3 | – | ? | – | · | ? | – | – | ? | 18µM
O=C(CCC(=O)c1cccs1)OCC(=O)c1ccc(F)cc1 | – | – | · | · | – | · | · | · | ·
CCC(C)(C)n1nnnc1C(c1ccc(O)c(OC)c1)N1CCc2ccccc2C1 (configuration not stated) | – | – | ? | ? | 0.079µM | – | · | · | · | GR inh=–;TrxR1 inh-2=0.34;TrxR1 insulin MOA=–;TrxR1 inh-3=0.011µM
COc1cc(-c2cc(C(=O)Nc3ccc(S(N)(=O)=O)cc3)c3ccccc3n2)cc(OC)c1OC | – | ? | – | · | – | – | – | – | ?
O=C(CCNS(=O)(=O)c1cccc2nsnc12)NCCC1=CCCCC1 | – | – | – | – | ? | – | · | · | ·
CCc1[nH]nc2c1C(Cc1ccccc1)C(C#N)=C(N)O2 (configuration not stated) | – | – | – | – | ? | – | · | · | ·
O=C(N/N=C\c1ccccc1)c1cccc(C(=O)N/N=C\c2ccccc2)n1 | – | – | · | · | – | · | · | · | ·
CC(C)=CCC/C(C)=C/CNC(=O)C[C@H]1C[C@H](C(=O)N2CCCCC2)[C@@]2(C)c3[nH]c4cc(CCC(=O)N(C)C)ccc4c3CCN2C1=O | – | ? | · | · | – | · | – | – | 25.1µM
SMILES | TrxR1 substrate | mIDH1 inhibitor | Anesthetic bind | PKM2 act | TrxR1 inh-1 | GALK inh | Resorufin autofl | WT IDH1 inh | mIDH1 confirm | others
Cn1cc(S(=O)(=O)c2ccc(Cl)cc2)c(=O)c2cc(F)c(N3CCOCC3)cc21 | – | – | – | · | – | · | · | · | ·
CC(=O)NS(=O)(=O)c1ccc(N=c2ssc3c2-c2cc(C)ccc2NC3(C)C)cc1 | – | ? | – | – | – | – | – | – | 44.7µM
CC(=O)Nc1ccc(NC(=O)CSc2ccc(-c3cccnc3)nn2)cc1 | – | – | – | – | – | – | · | · | ·
Cc1ccc(C2=NN=C(NC(=O)CSc3nncn3C)SC2)cc1 | – | 32µM | – | – | – | – | – | – | 45µM
Cc1cc(C)n(S(=O)(=O)c2ccc3oc(=O)ccc3c2)n1 | – | – | – | · | – | – | · | · | ·
CCN(CC)S(=O)(=O)c1ccc2c(c1)N(CC(=O)NCCCN1CCN(c3cc(C)ccc3C)CC1)C(=O)CO2 | – | – | – | · | – | · | · | · | ·
CCN(CC)S(=O)(=O)c1nnc(NC(=O)c2ccco2)s1 | – | – | – | · | – | – | · | · | ·
CC(=O)C1=C(c2ccc(Cl)c(Cl)c2)N(C(C)=O)n2c(C)nnc2S1 | – | 45µM | – | · | – | · | – | – | 40µM
O=C(O)c1cc(-c2ccc(-c3c(-c4ccc5c(c4)OCO5)noc3-c3ccsc3)cc2)nc2ccccc12 | – | 45µM | – | – | – | · | – | ? | 20µM
COc1ccc(NC(=O)CSC2=Nc3ccccc3C3=NC(Cc4ccccc4)C(=O)N23)cc1Cl (configuration not stated) | – | – | – | · | – | · | · | · | ·

Screening data (PubChem BioAssay)
